Screens (PubChem)
Compounds with a hit are over-represented: about 3.2% of the library has one in this group of screens.
pS6 MEF inh: reduces mTORC1 signaling in Tsc2 and p53 null MEF cells; 44,000 compounds, 0.78% hits; Potency, µM (top dose mostly 38.3 µM), for inactives: top-dose activity change, negative = inhibition, hits mostly inhibitors; Tsc2-/- p53-/- MEF, phospho-rpS6 immunofluorescence/PI, 24 h;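 note: potency is the fitted concentration of half-maximal effect; plate controls were DMSO for no effect and rapamycin for full effect; nearly all actives have a fitted effect of over 50% in size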
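Tsc2-/-, p53-/- mouse embryonic fibroblasts (empty-vector line) exposed to compound 24 hrs at 37 C, fixed, immunostained for phospho-rpS6 and counterstained with propidium iodide. Acumen laser scanning gives % positive cells from Alexa 488/PI ratio, thresholded using 7.5 nM rapamycin; PI count gives viability.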
p53null 39C tox: selectivity test: cytotoxicity in p53 null cells, nonpermissive temperature. H1299 p53-null (neo) cells, 39C, ATPlite viability, 24 h. 55,000 compounds, 0.97% hits. AID 904. Potency, µM (highest dose often 46.1 µM), without a hit: top-dose activity, negative = cell killing, most hits filed as cytotoxic;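 note: potency is the fitted concentration of half-maximal effect; 0% = DMSO only and -100% = full killing by 100 µM tamoxifen; nearly all actives have a fitted effect of over 50% in size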
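Concentration-response (up to 46 uM) was run for 24 h at the nonpermissive 39C on H1299-p53A138V or H1299-neo cells. ATP content was measured with ATPlite luminescence. AC50 values were Hill-modeled after normalizing between DMSO and 100 uM tamoxifen killing.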
S16 viability: cytotoxicity in S16 Pmp22-F2sN Schwann cells; S16 Pmp22-F2sN Schwann cells viability, CellTiter-Glo, 24 h; Potency, µM (titrated, usually from 57.5 µM), for the others: at the highest dose activity change, negative = cytotoxicity, usual class: cytotoxic; 43,000 compounds, 0.48% hits; AID 1508642; note: potency is the fitted concentration of half-maximal effect; % is set by controls: 0 for no effect and ±100 for the full control effect; nearly all actives have a fitted effect of over 65% in size
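Luminescence from CellTiter-Glo, read by CCD camera after a 15 min room-temperature incubation, served as the viability signal. Reporter Schwann cells (S16 Pmp22-F2sN) had been treated with pin-transferred compounds for 24 h at 37C.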
p53null 32C tox: p53 null cell cytotoxicity, permissive temperature; Potency, µM (doses to about 46.1 µM), for the others: at the highest dose activity change, negative = cytotoxicity, most hits filed as cytotoxic; H1299-neo p53 null cells, ATP luminescence, 24 h, 32C; 55,000 compounds, 0.62% hits; AID 903;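 note: potency is the fitted concentration of half-maximal effect; 0% = DMSO only and -100% = full killing by 100 µM tamoxifen; nearly all actives have a fitted effect of over 55% in size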
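Cytotoxicity: H1299-neo (no p53), 32C, 24 h treatment. Concentrations up to 46 uM. Readout cellular ATP, luminescence. Normalization to DMSO basal and tamoxifen 100 uM maximal kill.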
PMP22 txn: modulates PMP22 transcription in S16 Schwann cells; 43,000 compounds, 2% hits; S16 Pmp22-F2sN Schwann cells (luciferase reporters placed in the Pmp22 gene), FLuc/NLuc coincidence luminescence, 24 h; Potency, µM (titrated, usually from 57.5 µM), for inactives: top-dose activity change, negative = inhibition, actives largely listed as inhibitors; active = clear falling dose curves in both reporters; inconclusive = both reporters move, but less clearly or upward; inactive = either reporter flat; the % is the NLuc reporter signal; note: potency is the fitted concentration of half-maximal effect; % is set by controls: 0 for no effect and ±100 for the full control effect
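Luminescent read-out of sequential FLuc and NLuc signals from a reporter embedded in the Pmp22 3' UTR of S16 Schwann cells, taken after 24 h compound exposure at 37C; compounds reducing both signals score as inhibitors of expression.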
NLuc saturating: NanoLuc enzyme inhibition artifact for PMP22 screen. shares compounds with PMP22 txn. Potency, µM (top dose mostly 57.5 µM), without a hit: at the top dose activity change, negative = inhibition, most hits filed as inhibitors. 690 compounds, 4% hits. Secreted NLuc enzyme (filtered S16 cell medium), Nano-Glo luminescence; note: potency is the fitted concentration of half-maximal effect; % is set by controls: 0 for no effect and ±100 for the full control effect
NLuc Km counter: NanoLuc inhibition at Km substrate, PMP22 artifact check. shares compounds with PMP22 txn. secreted NLuc enzyme, coelenterazine luminescence, Km conditions. Potency, µM (highest dose often 57.5 µM), without a hit: top-dose activity change, negative = inhibition, usual class: inhibitors. 690 compounds, 5% hits; note: potency is the fitted concentration of half-maximal effect; % is set by controls: 0 for no effect and ±100 for the full control effect
FLuc ctr PMP22: inhibits firefly luciferase, PMP22 counter-screen. 690 tested, under 10 active. purified P. pyralis FLuc, luminescence, 10 min. Potency, µM (doses to about 57.5 µM), inactives show top-dose activity, negative = inhibition, most hits filed as inhibitors. shares compounds with PMP22 txn; note: % of control where 0% means no effect
Target sequence (P08659 whole entry, looked up): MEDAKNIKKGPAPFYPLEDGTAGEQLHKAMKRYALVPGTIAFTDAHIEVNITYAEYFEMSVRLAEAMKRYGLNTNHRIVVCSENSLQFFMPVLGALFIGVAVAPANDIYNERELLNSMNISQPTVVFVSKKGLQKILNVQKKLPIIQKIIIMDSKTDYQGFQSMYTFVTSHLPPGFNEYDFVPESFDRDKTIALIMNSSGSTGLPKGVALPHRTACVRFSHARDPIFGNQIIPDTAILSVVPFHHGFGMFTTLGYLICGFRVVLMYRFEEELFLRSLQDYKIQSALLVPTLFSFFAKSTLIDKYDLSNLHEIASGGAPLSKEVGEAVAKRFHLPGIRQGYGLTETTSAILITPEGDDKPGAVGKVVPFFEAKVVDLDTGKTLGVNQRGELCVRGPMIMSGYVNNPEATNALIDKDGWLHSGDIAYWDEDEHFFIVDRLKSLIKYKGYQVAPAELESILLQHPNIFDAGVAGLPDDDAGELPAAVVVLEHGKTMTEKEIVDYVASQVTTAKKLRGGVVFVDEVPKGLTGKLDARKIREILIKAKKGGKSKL
S16 viab conf: S16 Schwann cell cytotoxicity, confirmatory | Potency, µM (series often up to 57.5 µM), for inactives: at the top dose activity change, negative = viability loss, hits mostly cytotoxic | AID 1508641 | S16 Schwann cells viability, CellTiter-Glo ATP luminescence, 24 h | 690 compounds, 7% hits | shares compounds with PMP22 txn; note: potency is the fitted concentration of half-maximal effect; % is set by controls: 0 for no effect and ±100 for the full control effect
PMP22 txn conf: PMP22 transcription modulation, confirmatory; shares compounds with PMP22 txn; S16 Schwann cells Pmp22-F2sN, dual luciferase, 24 h; 690 compounds, 22% hits; Potency, µM (highest dose often 57.5 µM), inactives show at the top dose activity change, negative = inhibition, usual class: inhibitors; active = clear falling dose curves in both reporters; inconclusive = both reporters move, but less clearly or upward; inactive = either reporter flat; the % is the FLuc reporter signal; note: potency is the fitted concentration of half-maximal effect
PMP22 HiBiT cnf: rat PMP22 protein level modulation, confirmatory; S16 Schwann cells Pmp22-HiBiT, luminescence, 48 h; Potency, µM (highest dose often 27.9 µM), inactives show at the highest dose activity change, negative = inhibition, hits mostly inhibitors; shares compounds with PMP22 txn; 95 tested, under 10 active; AID 1508647
Target sequence (P25094 whole entry, looked up): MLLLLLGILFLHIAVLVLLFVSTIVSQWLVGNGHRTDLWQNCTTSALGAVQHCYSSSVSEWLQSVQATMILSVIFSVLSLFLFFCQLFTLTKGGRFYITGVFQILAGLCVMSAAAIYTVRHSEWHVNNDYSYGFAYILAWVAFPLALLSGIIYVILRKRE
Numbers without * were called inactive; [ ] = dose if it differs, or a comment. Unless noted, calls come from the whole dose curve; as a rule, active = well fitted curve in the direction sought with a large enough effect; inconclusive = small, poorly fitted or top-dose-only effect, or another doubt; inactive = no such curve, though single readings can be large; an effect the other way counts as inactive or inconclusive.

For CCCS(=O)(=O)c1ncc(Cl)c(C(=O)Nc2c(C(=O)Nc3ccccc3)oc3ccccc23)n1 the results were pS6 MEF inh 2.07µM*, p53null 39C tox 15.8µM*, S16 viability inconclusive, p53null 32C tox -29.1%, PMP22 txn 7.13µM*, NLuc saturating -13.4%, NLuc Km counter 1.37µM*, FLuc ctr PMP22 5.6%, S16 viab conf 17.2µM* and PMP22 txn conf 8.16µM*.
`CCCCCOc1ccc(/C=C/C(=O)Nc2sc(C)c(C)c2C(=O)OCC)cc1OC` gave pS6 MEF inh 2.7%, p53null 39C tox 14.2%, S16 viability -14.8%, p53null 32C tox -1.7%, PMP22 txn 7.13µM*, NLuc saturating -6.2%, NLuc Km counter 0.5%, FLuc ctr PMP22 -9.6%, S16 viab conf 6.7% and PMP22 txn conf -18.8%.
For O=C(NCCc1ccccc1Cl)C1CCN(c2nc3ccccc3nc2C(F)(F)F)CC1 the results were pS6 MEF inh 0.0%, p53null 39C tox 1.7%, S16 viability inconclusive, p53null 32C tox -3.2%, PMP22 txn 9.46µM*, NLuc saturating -1.2%, NLuc Km counter 9.2%, FLuc ctr PMP22 4.4%, S16 viab conf 21.1% and PMP22 txn conf -25.7%.
COc1ccc(CNC(=O)c2nc(SCc3ccc(C)cc3)ncc2Cl)cc1 was read as pS6 MEF inh -1.9%, p53null 39C tox -16.0%, S16 viability -2.2%, p53null 32C tox -9.9% and PMP22 txn inconclusive.
For CC(C)c1ccc(OC(=O)c2cc(-c3ccccc3)on2)cc1 the results were pS6 MEF inh -11.0%, p53null 39C tox 3.5%, S16 viability 3.7%, p53null 32C tox 3.9% and PMP22 txn 2.7%.
For CCC(C)NC(=O)Cn1c(=O)n(Cc2ccc(C(=O)NCc3ccc(C)cc3)cc2)c(=O)c2ccccc21 (configuration not stated) the results were pS6 MEF inh inconclusive, p53null 39C tox -27.8%, S16 viability inconclusive, p53null 32C tox inconclusive and PMP22 txn inconclusive.
`Cc1c2cnn(-c3ccccc3)c(=O)c2c(C)n1C(C)C(=O)NCc1cccc(Br)c1` (configuration not stated) gave pS6 MEF inh -8.6%, p53null 39C tox -15.9%, S16 viability -15.5%, p53null 32C tox 18.7% and PMP22 txn inconclusive.
CC(C)c1ccc(OCC(=O)Nc2cc(-c3nc4ncccc4o3)ccc2Cl)cc1 was read as pS6 MEF inh -0.4%, p53null 39C tox -10.9%, S16 viability 21.0%, p53null 32C tox -2.4%, PMP22 txn 12.6µM*, NLuc saturating -4.9%, NLuc Km counter 4.5%, FLuc ctr PMP22 -8.6%, S16 viab conf 3.4% and PMP22 txn conf inconclusive.
Screening CCOC(=O)c1c(C)[nH]c(C)c1S(=O)(=O)N1CCC(C(=O)N2CCN(c3ccccc3)CC2)CC1 returned pS6 MEF inh -6.4%, p53null 39C tox -1.5%, S16 viability 5.1%, p53null 32C tox 1.8% and PMP22 txn 3.4%.
Screening Cc1ccccc1CN1C(=O)C(O)(c2c[nH]c3ccccc23)c2cc(Cl)ccc21 (configuration not stated) returned pS6 MEF inh inconclusive, p53null 39C tox inconclusive, S16 viability 1.3%, p53null 32C tox inconclusive and PMP22 txn inconclusive.
`Cc1cc(C)c(NC(=O)Cn2c(=O)n(Cc3ccc(C(=O)NCc4ccc5c(c4)OCO5)cc3)c(=O)c3ccccc32)c(C)c1` gave pS6 MEF inh 5.21µM*, p53null 39C tox inconclusive, S16 viability inconclusive, p53null 32C tox -11.9%, PMP22 txn 11.2µM*, NLuc saturating -5.9%, NLuc Km counter 4.3%, FLuc ctr PMP22 1.9%, S16 viab conf 27.3µM* and PMP22 txn conf 8.85µM*.
Cc1cnc2cc(Cl)c(Cl)cc2n1 was read as p53null 39C tox -2.7% and p53null 32C tox 0.2%.
Screening CCN(Cc1ccccc1)C(=O)Cn1c(=O)n(-c2ccc(Cl)c(Cl)c2)c(=O)c2c(C)c(C(=O)N(C)C)sc21 returned pS6 MEF inh -6.2%, p53null 39C tox -1.4%, S16 viability -3.3%, p53null 32C tox 5.9% and PMP22 txn inconclusive.
For Cc1nn(-c2ccccc2)c2sc(C(=O)Nc3ccccc3Br)cc12 the results were pS6 MEF inh -28.6%, p53null 39C tox -4.4%, S16 viability 11.8%, p53null 32C tox 11.7% and PMP22 txn -5.0%.
`CC(C)OCCCNC(=O)CSc1c2c(nc3ccc(Cl)cc13)CCCC2` gave pS6 MEF inh -10.2%, p53null 39C tox 85.5%, S16 viability inconclusive, p53null 32C tox 3.8%, PMP22 txn 12.1µM*, NLuc saturating -10.2%, NLuc Km counter 5.2%, FLuc ctr PMP22 2.2%, S16 viab conf inconclusive and PMP22 txn conf 19.3µM*.
